The panel holds about 83,000 compounds, 20% with a hit somewhere; the sample as a whole holds those more often.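 Cells were grown in 96-well plates and exposed to the test compound at a single concentration for 48 hours; results are reported as percent growth, with values below 10 considered active.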 Values without a mark were called inactive. Calls of active or inactive are those of the source.

The subject of this assay is SNB-19 CNS. The assay is described as follows: NCI-60 one-dose screen, 48 h (100 = growth as untreated, 0 = no growth, -100 = all killed). The following applies: 10 µM unless noted.
In the case of `NS(=O)(=O)c1ccc(-n2nc(-c3ccc(Cl)cc3)ccc2=O)cc1`, the growth was 86.8%.

On to `Nc1nc(Cl)cc(NCCCCNc2cc(Cl)nc(N)n2)n1`, for which the growth was 101%.

Consider `Fc1ccc(/C=N/n2c(-c3cc(Cl)cc(Cl)c3Cl)nn(CNc3ccc(Cl)nn3)c2=S)cc1`, for which the growth is 101%.

`COc1cc(-c2nc3ccccc3s2)ccc1OCc1nc2n(n1)S(=O)(=O)c1ccccc1N2C`: the growth was 91%.

Regarding `Cc1c(Cl)ccc2c(C(=O)Cl)cc(-c3ccccc3)nc12`, the growth is 98.6%.

`CN1CCN(Cn2nc(-c3cc(Cl)cc(Cl)c3Cl)n(/N=C/c3ccc(Cl)cc3)c2=S)CC1`: the growth is 96.6%.

As for `COc1cc2nc(C(=O)N3CCCCC3)cc(Nc3ccccc3)c2cc1OC`, the growth was 104%.

For the compound `COc1ccccc1N1CCN(CC(O)COc2c(Br)c(Br)c(Br)c3c2OC(C)(C)C3)CC1` (centres undefined), the growth is 60.8%.

For the compound `COc1cc(Cn2cc3c(c2)-c2onc(CO)c2CC3)cc(OC)c1OC`, the growth is 94.5%.

Regarding `CN1CCN(C(=O)/C=C/c2ccc([N+](=O)[O-])o2)CC1`, the growth is 98%.

With `CC(C)C1(C(C)C)NC(=O)NC1=O`, the growth was 101%.

For the compound `COc1cc(/C=C/C(=O)c2c(C)n([O-])c3cc(C)c(C)cc3[n+]2=O)cc(OC)c1OC`, the growth was 60.5%.

In the case of `COc1cc(/C=C\c2cc(/C=C\c3ccc(O)c(OC)c3)n(C(=O)CNc3ccccc3OC)n2)ccc1O`, the growth is 70.9%.

Take `OCc1cn(-c2ccc(Cl)cc2)nc1-c1ccc(O)cc1`: the growth is 104%.

On to `CCc1c2cc(Cl)ccc2n2cc(Cc3ccccc3)[nH]c(=O)c12`, for which the growth is 104%.

For the compound `Nc1ncnc2c1ccn2-c1cccc(NC(=O)c2cccc(C(F)(F)F)c2)c1`, the growth is 88.4%.

For `COc1ccc(Cl)cc1NC(=O)c1cc2c([nH]1)-c1nc(NC(=O)C(C)(C)C)sc1CC2`, the growth is 44%.

`COc1ccc(-c2coc3c(CO)c(O)ccc3c2=O)cc1`: the growth is 72.5%.

`CC(=O)c1cc2c(c(O)c1C)C(=O)C(=O)c1c(O)cccc1-2`: the growth was -85.9% (active).

`O=C(Cn1c2ccccc2c2ccncc21)N/N=C\c1ccc2ccccc2c1`: the growth is 40.5%.

Consider `OC(COc1ccccc1Cl)CN1CCN(c2ccc(Cl)cc2)CC1` (centres undefined), for which the growth is 111%.

Take `O=C(Nc1ccc(-n2ccc3c(NC(=O)c4ccccc4)nccc32)cc1)c1cccc(C(F)(F)F)c1`: the growth is 37.4%.

With `Cc1cc(N2CCOCC2)nc(N(CCNc2ccnc3cc(Cl)ccc23)Cc2ccco2)n1`, the growth is 41.5%.

For the compound `CCCCC(=O)Nc1nc2ccc(SCCC)cc2s1`, the growth was 64.4%.

For `COc1cc2ncnc(Oc3ccc(NC(=O)Nc4ccc(CN5CCOCC5)c(C(F)(F)F)c4)c4ccccc34)c2cc1OC`, the growth was 55.2%.

For `FC(F)(F)c1cccc([Si](F)(c2cccc(C(F)(F)F)c2)c2cccc(C(F)(F)F)c2)c1`, the growth was 77.7%.

Turning to `O=C(O)c1cccc(S(=O)(=O)c2ccccc2)c1`, the growth was 110%.

For the compound `C=C1C(=O)O[C@H]2[C@H]1CC/C(COC(=O)CCCC(=O)OC/C1=C/CC[C@@]3(C)O[C@H]3[C@H]3OC(=O)C(=C)[C@@H]3CC1)=C\CC[C@@]1(C)O[C@@H]21`, the growth was 67.6%.

In the case of `Cc1c(F)cccc1NC(=O)c1sc2nc3c(cc2c1N)CCCCC3`, the growth was 53.9%.

On to `O=C(Nc1cccc([N+](=O)[O-])c1)Nc1cccc([N+](=O)[O-])c1`, for which the growth was 52%.

In the case of `O=C(N/N=C1\SCC(=O)N1c1ccccc1)c1cc(-c2cc3ccccc3o2)nn1-c1ccccc1`, the growth is 104%.

Regarding `COc1cc(-c2nc(N)n(CC(=O)Nc3ccc(/C(C)=N\O)cc3)n2)cc(OC)c1OC`, the growth was 99.9%.

Turning to `O=C(Cn1c2ccccc2c2ccncc21)N/N=C/c1c[nH]c2ccccc12`, the growth is 53.4%.

For the compound `CCCN1C(=O)CSC1=Nc1ccc2cc3ccc(N=C4SCC(=O)N4CCC)cc3nc2c1`, the growth was 55.4%.

On to `CCc1cccc(C)c1NC(=O)c1sc2nc3c(cc2c1N)CCCCC3`, for which the growth was 26.8%.

For `NC(=S)NNC1CCCCC1`, the growth was 101%.

`CC(C)(C)C(=O)Nc1nc2c(s1)CCc1ccn(S(=O)(=O)c3ccccc3)c1-2`: the growth was 116%.

As to `Nc1ncnc2c1c(-c1ccc(Oc3ccccc3)cc1)nn2C[C@@H]1SSC[C@H]1O`, the growth is 40.6%.

On to `Cc1ccc[n+](CC(=O)c2cccc3ccccc23)c1`, for which the growth was 107%.

The values above are taken from PubChem BioAssay (NCI).
